From PubChem BioAssay (NCI)
About 83,000 compounds went through this panel and 20% of them were active in at least one assay; those are over-represented in the sample as a whole.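 96-well plates, one dose, 48 hours. Percent growth reported; active if below 10.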 Unmarked numbers belong to inactive results. The source made the active and inactive calls.

Tested on: IGROV1 ovarian
Experiment: NCI-60 one-dose screen, 48 h (100 = growth as untreated, 0 = no growth, -100 = all killed)
Conditions: 10 µM unless noted

SMILES	growth [%]
O=C1NCC2CCCC1C2 (centres undefined)	107
Cc1cc(CO)c(O)c(CO)c1	108
COc1ccc(Br)c(C=O)c1	92.3
O=C(O)c1ccccc1Cc1ccc2c(c1)CCCC2	99.5
O=Cc1ccc(Cl)c(Cl)c1	83.7
COc1ccc(/C=C\C(=O)/C=C/c2ccc(OC)cc2)cc1	92.3
Nc1cc2c(cc1Cl)C(=O)c1ccccc1C2=O	35.5
N#C/C(=C\c1ccc2c(c1)OCO2)c1ccccc1	62.8
O=c1[nH]c(=O)c2cc(Cl)cc(Cl)c2[nH]1	90.6
CNc1ccccc1C(N)=O	100
Cn1c(=O)[nH]c2ccccc2c1=O	111
CCOC(=O)C(C#N)=C1CCN(C)CC1	96.9
COC(CCCl)c1ccc(Cl)cc1 (centres undefined)	100
C=CCC(OC(C)=O)c1ccc(OC)c(OC)c1 (centres undefined)	96.6
COc1ccc(C2CCCCC2=O)cc1 (centres undefined)	118
O=[N+]([O-])c1c(Cl)ncnc1Cl	117
CCN(CC)c1ccc2nc3ccc(N=Nc4ccc(N(C)C)cc4)cc3[n+](-c3ccccc3)c2c1	14.5
c1ccc2[nH]c(Cc3nc4ccccc4[nH]3)nc2c1	92.2
N#CCCN1C(=O)CCC1C(=O)O (centres undefined)	107
O=C(O)Cc1cccc2ccccc12	112
Cc1nc(C)c(C(=O)O)cc1C(=O)O	124
Clc1ccc(/C=C/c2ccccn2)cc1	87.2
N#CC1(O)CCCCC1	101

Tested on: OVCAR-3 ovarian
Experiment: as above
Conditions: 10 µM unless noted

SMILES	growth
Nc1nc(N)nc(N2CCCCC2)n1	105%
O=C1NCC2CCCC1C2 (centres undefined)	114%
Cc1cc(CO)c(O)c(CO)c1	113%
C#CC(O)c1ccccc1 (centres undefined)	106%
COc1ccc(Br)c(C=O)c1	74.2%
COC(c1ccc2c(c1)OCO2)C(C)Br (centres undefined)	110%
O=C(O)c1ccccc1Cc1ccc2c(c1)CCCC2	111%
O=[N+]([O-])c1ccc(-c2nc(N(CCO)CCO)c3ccccc3n2)o1	-34.3% (active)
O=Cc1ccc(Cl)c(Cl)c1	116%
CCC(C)C1CCC(O)CC1 (centres undefined)	108%
CC(C)c1ncc([N+](=O)[O-])n1C	125%
COc1ccc(/C=C\C(=O)/C=C/c2ccc(OC)cc2)cc1	85.1%
Nc1cc2c(cc1Cl)C(=O)c1ccccc1C2=O	62.3%
Cc1ccc(Cc2ccc(C)cc2)cc1	116%
N#C/C(=C\c1ccc2c(c1)OCO2)c1ccccc1	79.4%
CCOC(=O)c1c[nH][nH]c1=O	112%
O=c1[nH]c(=O)c2cc(Cl)cc(Cl)c2[nH]1	126%
CC(=O)c1cc(O)ccc1O	119%

SMILES	growth
Nc1ccn(C2CC(N)C(CO)O2)c(=O)n1 (centres undefined)	115%
CNc1ccccc1C(N)=O	114%
Cn1c(=O)[nH]c2ccccc2c1=O	112%
CCOC(=O)C(C#N)=C1CCN(C)CC1	117%
NNC(=O)c1ccccc1N	124%
COC(CCCl)c1ccc(Cl)cc1 (centres undefined)	109%
C=CCC(OC(C)=O)c1ccc(OC)c(OC)c1 (centres undefined)	111%
COc1ccc(C2CCCCC2=O)cc1 (centres undefined)	121%
O=[N+]([O-])c1c(Cl)ncnc1Cl	105%
CCN(CC)c1ccc2nc3ccc(N=Nc4ccc(N(C)C)cc4)cc3[n+](-c3ccccc3)c2c1	-30.6% (active)
c1ccc2[nH]c(Cc3nc4ccccc4[nH]3)nc2c1	122%
CC1=CC(=Nc2ccc(N(C)C)cc2)C=C(C)C1=O	60%
N#CCCN1C(=O)CCC1C(=O)O (centres undefined)	115%
O=C(O)Cc1cccc2ccccc12	111%
Clc1ccc(/C=C/c2ccccn2)cc1	98.4%
N#CC1(O)CCCCC1	104%
CCNc1ncnc2[nH]ncc12	112%
CC12CCC3c4ccc(O)cc4CCC3C1CCC2=O (centres undefined)	112%

Tested on: HS 578T breast
Experiment: as above
Conditions: 10 µM unless noted

SMILES	growth
Nc1nc(N)nc(N2CCCCC2)n1	97.3%
C#CC(O)c1ccccc1 (centres undefined)	107%
COC(c1ccc2c(c1)OCO2)C(C)Br (centres undefined)	91.2%
O=[N+]([O-])c1ccc(-c2nc(N(CCO)CCO)c3ccccc3n2)o1	-41.8% (active)
CCC(C)C1CCC(O)CC1 (centres undefined)	104%
CC(C)c1ncc([N+](=O)[O-])n1C	80.1%
Cc1ccc(Cc2ccc(C)cc2)cc1	105%
CCOC(=O)c1c[nH][nH]c1=O	119%
CC(=O)c1cc(O)ccc1O	110%
Nc1ccn(C2CC(N)C(CO)O2)c(=O)n1 (centres undefined)	114%
NNC(=O)c1ccccc1N	117%
CC1=CC(=Nc2ccc(N(C)C)cc2)C=C(C)C1=O	90.8%
Cc1nc(C)c(C(=O)O)cc1C(=O)O	124%
CCNc1ncnc2[nH]ncc12	109%
CC12CCC3c4ccc(O)cc4CCC3C1CCC2=O (centres undefined)	104%
